Data on five compounds can be found in PubChem BioAssay.

Records with an inconclusive call do not appear. Activity calls are given as the source filed them. Rule as the data show it, unless noted: active = percent of DMSO control GFP below about 86%; inactive = the rest, inconclusive results apart.

The nature of assay [1]: rapamycin-like changes in RPL19A-GFP expression – cell-based, S. cerevisiae, multiplex flow cytometry, primary screen (AID 1862).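 Also: lower values mimic rapamycin by blocking the RPL19A rise seen in DMSO cells.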 As to conditions: S. cerevisiae RPL19A-GFP strain, flow cytometry fluorescence, 3 h; at 10 µM; stronger effect = lower value. For orientation: A flow cytometer gives signals particle by particle.
Assay [2] can be described thus: TOR pathway GLN3 branch reporter MEP2-GFP changes – S. cerevisiae, multiplex flow cytometry, primary screen (AID 1867;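 active = GFP response, as percent of the DMSO control, above the screen-wide mean plus 3 SD, about 139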;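 also: median GFP channel fluorescence of barcode-gated MEP2-GFP cells measured by flow cytometry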). The conditions noted are these: S. cerevisiae MEP2-GFP strain, 3 h, at 10 µM, stronger effect = higher value, 100% means same as DMSO wells.
Assay [3] can be described thus: TOR pathway RTG branch CIT2 reporter changes – S. cerevisiae, GFP fusion, multiplex flow cytometry, primary screen (AID 1870;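 active = percent response above a set limit, the screen-wide mean plus 3 SD, cut at about 130% in these data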;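 also: barcoded CIT2-GFP strain pooled with four other GFP strains with rapamycin as positive control; median GFP fluorescence per well over plate mean of DMSO wells so 100% = DMSO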). As to conditions: S. cerevisiae CIT2-GFP expression, 3 h, at 10 µM, stronger effect = higher value.
Assay [4] in a line: TOR pathway LAP4-GFP level changes – S. cerevisiae, multiplex flow cytometry, primary screen (AID 1873;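 active = GFP signal, as percent of the solvent control, above the screen mean plus 3 SD, about 149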). As to conditions: S. cerevisiae LAP4-GFP expression, 3 h, at 10 µM, stronger effect = higher value.
Assay [5] in a line: yeast AGP1-GFP level changes, GLN3 branch – cell-based, multiplex flow cytometry, S. cerevisiae, primary screen (AID 1887;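 active = GFP signal above the screen-wide mean plus 3 SD, that is over about 124.5% of the solvent control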;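 also: AGP1-GFP fusion strain of S. cerevisiae within a five-strain barcoded multiplex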). As to conditions: 3 h, at 10 µM, stronger effect = higher value.
Assay [6] in a line: reduced mouse 2C T cell binding to pMHC/ICAM-1 vesicles – MLPCN validation set, flow cytometry, LFA-1/ICAM-1 modulator project, pilot screen (AID 2523;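 active = response below a set limit, under 55% cells CD8-positive and vesicle-bound, and CD8 cells' 90th-percentile brightness under 279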;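 as to vesicle binding response: mean PE anti-B7-1 fluorescence of CD8+ cells relative to row control; 100% = QL9-loaded vesicles with DMSO vehicle in the same plate row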). The conditions noted are these: 2C mouse CD8+ T cells, at 7 µM, stronger effect = lower value; double positive events: measured here: CD8+/vesicle+ event percentage.
The target of assay [7] is Integrin beta-1 (Homo sapiens) + Integrin alpha-4 (Homo sapiens) (UniProt P13612+P05556). Description: alpha4beta1 integrin LIBS antibody binding reduction – U937 cells, HUTS-21 mAb, flow cytometry, validation set, VLA-4 allosteric modulator project, pilot screen (AID 2674;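 active = inhibition above 50%, about 3 SD of the validation set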;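 also: antibody binding induced by the VLA-4 ligand LDV present at three times its Kd; 0% = LDV ligand with antibody and no compound and 100% = antibody without LDV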). As to conditions: HUTS-21 LIBS mAb binding, at 6.7 µM, stronger effect = higher value, binding induced by LDV ligand.
Integrin beta-1 (Homo sapiens) + Integrin alpha-4 (Homo sapiens), sequence (P05556 whole entry, looked up): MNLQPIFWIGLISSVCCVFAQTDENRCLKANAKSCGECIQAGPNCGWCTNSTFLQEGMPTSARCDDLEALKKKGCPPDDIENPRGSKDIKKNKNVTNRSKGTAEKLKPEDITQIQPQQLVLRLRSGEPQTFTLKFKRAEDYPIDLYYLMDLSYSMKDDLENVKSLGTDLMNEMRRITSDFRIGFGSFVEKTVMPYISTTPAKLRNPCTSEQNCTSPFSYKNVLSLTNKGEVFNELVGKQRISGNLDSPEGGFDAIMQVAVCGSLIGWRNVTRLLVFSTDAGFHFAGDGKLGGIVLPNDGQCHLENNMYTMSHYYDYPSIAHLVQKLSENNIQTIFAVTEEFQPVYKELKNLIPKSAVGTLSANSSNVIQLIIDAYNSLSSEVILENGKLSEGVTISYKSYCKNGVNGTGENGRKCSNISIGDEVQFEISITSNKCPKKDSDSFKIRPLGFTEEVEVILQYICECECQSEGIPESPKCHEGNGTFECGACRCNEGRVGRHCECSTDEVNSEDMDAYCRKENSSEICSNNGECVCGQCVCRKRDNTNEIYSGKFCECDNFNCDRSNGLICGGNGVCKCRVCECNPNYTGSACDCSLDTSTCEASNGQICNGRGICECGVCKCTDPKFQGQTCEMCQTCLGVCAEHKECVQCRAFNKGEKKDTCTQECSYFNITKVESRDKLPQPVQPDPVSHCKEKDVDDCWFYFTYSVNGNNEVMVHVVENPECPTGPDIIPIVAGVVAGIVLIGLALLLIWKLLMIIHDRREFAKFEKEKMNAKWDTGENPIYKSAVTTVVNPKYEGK
Integrin beta-1 (Homo sapiens) + Integrin alpha-4 (Homo sapiens), sequence (P13612 whole entry, looked up): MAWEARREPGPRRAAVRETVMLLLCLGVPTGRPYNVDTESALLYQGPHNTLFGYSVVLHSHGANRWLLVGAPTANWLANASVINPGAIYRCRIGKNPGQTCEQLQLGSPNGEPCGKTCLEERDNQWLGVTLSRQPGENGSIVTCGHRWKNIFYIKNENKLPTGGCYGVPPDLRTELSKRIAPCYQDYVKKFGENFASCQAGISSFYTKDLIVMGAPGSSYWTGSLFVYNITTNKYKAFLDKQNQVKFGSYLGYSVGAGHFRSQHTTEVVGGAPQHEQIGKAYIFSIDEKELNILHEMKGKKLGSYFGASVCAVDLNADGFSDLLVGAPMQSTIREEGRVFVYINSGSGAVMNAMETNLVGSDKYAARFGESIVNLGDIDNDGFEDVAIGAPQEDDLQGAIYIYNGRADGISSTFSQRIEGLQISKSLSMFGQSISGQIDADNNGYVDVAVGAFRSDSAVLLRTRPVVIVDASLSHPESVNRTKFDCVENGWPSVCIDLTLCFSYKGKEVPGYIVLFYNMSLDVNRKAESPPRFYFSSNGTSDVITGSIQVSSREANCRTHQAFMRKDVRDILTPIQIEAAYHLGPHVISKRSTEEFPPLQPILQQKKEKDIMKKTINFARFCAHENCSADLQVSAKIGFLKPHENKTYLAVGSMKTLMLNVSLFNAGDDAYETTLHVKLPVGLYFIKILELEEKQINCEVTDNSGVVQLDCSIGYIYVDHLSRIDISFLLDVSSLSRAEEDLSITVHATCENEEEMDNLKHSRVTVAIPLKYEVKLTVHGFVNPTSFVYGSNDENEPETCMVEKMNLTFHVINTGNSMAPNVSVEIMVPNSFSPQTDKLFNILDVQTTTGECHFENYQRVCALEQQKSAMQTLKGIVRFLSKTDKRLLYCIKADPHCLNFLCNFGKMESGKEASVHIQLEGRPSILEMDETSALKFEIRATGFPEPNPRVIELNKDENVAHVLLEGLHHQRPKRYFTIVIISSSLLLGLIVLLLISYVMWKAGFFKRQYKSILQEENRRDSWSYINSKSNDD

A short description of assay [8]: calorie-restriction mimetic ROS inhibitors, yeast – validation compound set, pilot screen (AID 2706;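 active = superoxide response below 65% of plate, a cut near 3 SD across the whole screen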;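 also: yeast exposed to compound for one week at 30 degrees C before staining; 100% = mean of all compound wells on the same plate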). As to conditions: S. cerevisiae aging, superoxide DHE fluorescence; at 10 µM; stronger effect = lower value.
Assay [9] deals with Beta-adrenergic receptor kinase 1 (Homo sapiens) (UniProt P25098). Description: GRK2 binders displacing RNA aptamer, biochemical, validation, human GRK2, bead flow cytometry (AID 488806;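 active = aptamer binding inhibition above 30%, about 3 SD of noise from non-fluorescent compounds; inactive = inhibition at or below 30%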). As to conditions: bead-bound GRK2, FAM-aptamer displacement, at 10 µM, stronger effect = higher value.
Beta-adrenergic receptor kinase 1 (Homo sapiens), sequence (P25098 whole entry, looked up): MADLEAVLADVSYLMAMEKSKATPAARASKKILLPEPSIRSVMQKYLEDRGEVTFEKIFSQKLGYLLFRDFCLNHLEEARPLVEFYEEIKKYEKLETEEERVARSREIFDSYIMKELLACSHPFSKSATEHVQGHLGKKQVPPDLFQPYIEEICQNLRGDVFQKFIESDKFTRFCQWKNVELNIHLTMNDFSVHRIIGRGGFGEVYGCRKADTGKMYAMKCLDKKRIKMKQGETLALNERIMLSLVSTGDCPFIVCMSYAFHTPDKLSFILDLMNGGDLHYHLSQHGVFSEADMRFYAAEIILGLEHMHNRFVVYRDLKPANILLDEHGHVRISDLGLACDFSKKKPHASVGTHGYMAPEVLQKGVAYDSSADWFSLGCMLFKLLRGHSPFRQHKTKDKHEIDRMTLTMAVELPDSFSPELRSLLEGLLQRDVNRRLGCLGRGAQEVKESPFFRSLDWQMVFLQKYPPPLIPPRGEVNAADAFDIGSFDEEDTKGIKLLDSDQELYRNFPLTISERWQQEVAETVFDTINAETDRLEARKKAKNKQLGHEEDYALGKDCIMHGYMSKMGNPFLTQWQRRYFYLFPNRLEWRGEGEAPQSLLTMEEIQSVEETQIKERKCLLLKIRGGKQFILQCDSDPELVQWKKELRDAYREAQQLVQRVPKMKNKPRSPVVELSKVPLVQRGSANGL
In assay [10] the target is Beta-2 adrenergic receptor (Homo sapiens) (UniProt P07550). The assay can be described thus: agonist-induced loss of surface beta2AR – cell-based, FAP fluorogen, flow cytometry, validation set, pilot screen (AID 504459;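 active = percent response above 42, roughly 3 SD of non-fluorescent test compounds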;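 also: agonist-driven loss of surface beta2AR via internalization measured by FAP dye flow cytometry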). As to conditions: Am2.2-beta2AR cells, at 10 µM, stronger effect = higher value.
Beta-2 adrenergic receptor (Homo sapiens), sequence (P07550 whole entry, looked up): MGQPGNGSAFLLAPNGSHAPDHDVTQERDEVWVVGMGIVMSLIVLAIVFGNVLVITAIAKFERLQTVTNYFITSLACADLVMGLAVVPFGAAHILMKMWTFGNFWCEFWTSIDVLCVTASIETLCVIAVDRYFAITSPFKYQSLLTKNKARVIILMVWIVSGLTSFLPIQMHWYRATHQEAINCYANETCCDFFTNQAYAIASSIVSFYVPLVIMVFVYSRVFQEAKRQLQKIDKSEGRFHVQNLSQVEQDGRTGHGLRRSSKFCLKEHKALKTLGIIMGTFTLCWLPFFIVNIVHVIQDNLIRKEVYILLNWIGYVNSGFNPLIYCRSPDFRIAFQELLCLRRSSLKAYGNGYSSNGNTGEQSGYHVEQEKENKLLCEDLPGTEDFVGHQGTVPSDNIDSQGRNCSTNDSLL
Assay [11] deals with AP-2 complex subunit beta (Homo sapiens) (UniProt P63010). The assay can be described thus: beta-arrestin/AP2 interaction blockers – biochemical, validation set, GST-AP2 beads, flow cytometry, pilot screen (AID 504541;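 active = inhibition above 54%, about 3 SD of non-fluorescent compounds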;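 also: AP2 carries R879A mutation and is captured from E. coli lysate; bead-bound FITC arrestin peptide fluorescence measuring arrestin peptide binding to AP2; 0% = DMSO wells and 100% = excess unlabeled arrestin peptide control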). As to conditions: FITC arrestin peptide, at 10 µM, stronger effect = higher value, AP2 beta2 appendage fragment, R879A mutant.
AP-2 complex subunit beta (Homo sapiens), sequence (P63010 whole entry, looked up, the tested form may be a part, one chain of several): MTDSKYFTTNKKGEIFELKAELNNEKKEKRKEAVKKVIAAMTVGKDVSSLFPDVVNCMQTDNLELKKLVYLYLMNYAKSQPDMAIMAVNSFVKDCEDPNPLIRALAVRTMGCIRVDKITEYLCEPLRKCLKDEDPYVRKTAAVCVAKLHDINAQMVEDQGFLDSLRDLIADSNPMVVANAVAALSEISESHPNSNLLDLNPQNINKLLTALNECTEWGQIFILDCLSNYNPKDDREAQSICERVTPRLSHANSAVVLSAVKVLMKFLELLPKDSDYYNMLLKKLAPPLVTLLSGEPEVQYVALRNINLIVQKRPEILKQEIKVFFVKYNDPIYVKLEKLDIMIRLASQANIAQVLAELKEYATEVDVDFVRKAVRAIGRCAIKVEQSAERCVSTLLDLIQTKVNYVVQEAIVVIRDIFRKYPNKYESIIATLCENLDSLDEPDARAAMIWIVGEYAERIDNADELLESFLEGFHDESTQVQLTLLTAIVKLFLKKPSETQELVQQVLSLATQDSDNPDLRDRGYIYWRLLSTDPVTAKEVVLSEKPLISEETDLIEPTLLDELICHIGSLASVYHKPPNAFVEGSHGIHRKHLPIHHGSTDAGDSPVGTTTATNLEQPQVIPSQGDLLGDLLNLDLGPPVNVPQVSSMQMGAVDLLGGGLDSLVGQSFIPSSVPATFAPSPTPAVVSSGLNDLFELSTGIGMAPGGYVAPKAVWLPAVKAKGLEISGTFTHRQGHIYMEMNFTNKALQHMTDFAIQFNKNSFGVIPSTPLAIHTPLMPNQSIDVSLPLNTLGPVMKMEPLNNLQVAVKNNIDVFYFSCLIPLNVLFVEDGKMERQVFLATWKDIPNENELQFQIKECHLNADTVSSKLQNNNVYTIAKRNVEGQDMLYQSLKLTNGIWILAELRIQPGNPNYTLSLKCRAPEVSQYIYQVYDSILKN
The nature of assay [12]: cytosolic pH regulators acting via V-ATPase – S. cerevisiae, pHLuorin, HTS validation (AID 504600; in the data active = response above about 15%;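 also: plate controls were DMSO for no effect and reference compound for full effect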). As to conditions: V-ATPase proton transport, at 10 µM, stronger effect = higher value.
Assay [13] concerns anti-desmoglein-3 scFv antibody binding to human DSG3. Description: blockers of pathogenic pemphigus antibody–desmoglein-3 binding – biochemical, validation compound set, bead-based, flow cytometry, pilot screen (AID 588368;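 active = binding below the plate cutoff, the plate median minus 3 SD, with a reading above zero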;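 also: signal is the median channel fluorescence of bead-bound GFP antibody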). The conditions noted are these: Protein G beads, DSG3-Fc, scFv-GFP binding, at 10 µM, stronger effect = lower value.
A short description of assay [14]: Nile Red efflux blockade in pump-expressing yeast – validation compound set, multiplex, phenotypic, pilot screen (AID 588506;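 active = efflux inhibition above 0.42, the validation set average plus 4 SD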;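 also: Nile Red retained in cells so higher fluorescence means more efflux inhibition; 0 = negative control wells and 1 = enniatin B 25 µM full block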). As to conditions: S. cerevisiae pump-expressing triplex, Nile Red efflux flow cytometry; at 10 µM; stronger effect = higher value; the pumps come from Candida albicans.
Assay [15] deals with ATP-binding cassette sub-family B member 6 (Homo sapiens) (UniProt Q9NP58). The assay can be described thus: blockers of ABCB6-driven porphyrin uptake – K562-ABCB6 cells, flow cytometry, validation set, pilot screen (AID 588550;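 active = inhibition above the screen-wide mean plus 3 SD, about 51%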;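 also: 0% = DMSO wells and 100% = benzethonium chloride 70 µM positive control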). The conditions noted are these: K562-ABCB6 porphyrin accumulation, 1 h, at 10 µM, stronger effect = higher value.
ATP-binding cassette sub-family B member 6 (Homo sapiens), sequence (Q9NP58 whole entry, looked up): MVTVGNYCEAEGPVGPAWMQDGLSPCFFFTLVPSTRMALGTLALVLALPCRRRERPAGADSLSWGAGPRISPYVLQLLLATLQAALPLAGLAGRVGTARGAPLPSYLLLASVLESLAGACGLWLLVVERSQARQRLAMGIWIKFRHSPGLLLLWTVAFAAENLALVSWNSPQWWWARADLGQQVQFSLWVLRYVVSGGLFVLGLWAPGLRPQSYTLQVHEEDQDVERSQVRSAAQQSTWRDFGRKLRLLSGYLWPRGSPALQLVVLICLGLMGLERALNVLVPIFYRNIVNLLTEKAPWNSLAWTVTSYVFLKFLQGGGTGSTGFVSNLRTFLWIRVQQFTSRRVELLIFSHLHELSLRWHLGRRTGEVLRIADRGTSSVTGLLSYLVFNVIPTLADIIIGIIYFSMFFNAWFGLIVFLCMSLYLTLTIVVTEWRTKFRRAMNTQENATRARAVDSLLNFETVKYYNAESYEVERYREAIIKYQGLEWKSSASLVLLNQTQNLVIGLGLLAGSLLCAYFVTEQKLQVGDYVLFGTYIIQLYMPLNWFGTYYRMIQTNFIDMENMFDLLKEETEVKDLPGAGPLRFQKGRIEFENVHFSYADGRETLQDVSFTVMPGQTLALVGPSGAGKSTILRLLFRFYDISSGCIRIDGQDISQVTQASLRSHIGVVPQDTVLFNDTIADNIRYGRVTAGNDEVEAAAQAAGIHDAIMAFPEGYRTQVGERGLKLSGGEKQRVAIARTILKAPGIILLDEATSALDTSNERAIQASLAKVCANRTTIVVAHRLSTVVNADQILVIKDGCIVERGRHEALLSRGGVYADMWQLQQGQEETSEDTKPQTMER
Assay [16] can be described thus: AML differentiation inducers, ER-HoxA9 marrow cells – cell-based, GFP/MAC1 double positive, flow cytometry, validation set, primary screen (AID 588685;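 active = differentiation response of at least 50%, scaled between solvent and reference control, from cells with both markers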;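 also: compound exposure lasts four days before antibody staining and flow analysis; 0% = DMSO wells and 100% = 5 µM fulvestrant positive control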). The conditions noted are these: stronger effect = higher value, normalized: vehicle 0, fulvestrant 100.

As for `CC1(C)Oc2ccc(C#N)cc2[C@@H](N2CCCC2=O)[C@@H]1O`, the percent of DMSO control GFP in assay [1] is 97.9% (inactive). Further, the GFP response vs DMSO was 115% (inactive) in assay [2] and 78.7% (inactive) in assay [4]. Besides, in assay [3], the percent response of DMSO control is 116% (inactive). The GFP response, % of DMSO in assay [5] was 99.1% (inactive). Moreover, the double positive events in assay [6] came to 63%. Further, the vesicle binding response in assay [6] is 180% (inactive). The inhibition (usually the relative decrease from the control value, in per cent) was 2.58% (inactive) in assay [7], 1.01% (inactive) in [11] and 6% (inactive) in assay [15]. For the same compound, in assay [8], the superoxide response (% of plate) was 93% (inactive). The aptamer binding inhibition in assay [9] was -1% (inactive). Further, the figures for the response in assay [10] and in assay [12] were -6.3% (inactive) and 0.27% (inactive), respectively. In assay [13], the binding (% of control) was 100% (inactive). The efflux inhibition (fraction of control) in assay [14] was -0.09 (inactive). For the same compound, in assay [16], the differentiation response was 0% (inactive).
Take `COc1ccccc1CCn1cnc2c3cc(C)ccc3n(C)c2c1=O`: the percent of DMSO control GFP in assay [1] is 100% (inactive). The figures for the GFP response vs DMSO in assay [2] and in assay [4] were 106% (inactive) and 108% (inactive), respectively. Moreover, the percent response of DMSO control in assay [3] is 105% (inactive). Besides, in assay [5], the GFP response, % of DMSO was 98.8% (inactive). In [6], this compound gave a double positive events of 56.6%. Moreover, the vesicle binding response in assay [6] is 138% (inactive). For the same compound, the inhibition in assay [7] was -27.9% (inactive); in [11], 9.65% (inactive); in assay [15], -9% (inactive). The superoxide response (% of plate) in assay [8] is 94.8% (inactive). For the same compound, the aptamer binding inhibition in [9] is -1% (inactive). In addition, the response in [10] was -8.23% (inactive); in assay [12], -3.34% (inactive). Further, the binding (% of control) in assay [13] is 101% (inactive). Moreover, the efflux inhibition (fraction of control) in assay [14] is -0.31 (inactive). Also, the differentiation response in assay [16] is -14.8% (inactive).
On to `CCC(CO)NCCNC(CC)CO` (stereo not given), for which the percent of DMSO control GFP in assay [1] was 95.5% (inactive). In addition, the GFP response vs DMSO in assay [2] is 139% (inactive); in assay [4], 87.5% (inactive). In addition, the percent response of DMSO control in [3] is 101% (inactive). Further, in [5], the GFP response, % of DMSO is 97.7% (inactive). The same compound gave a double positive events in assay [6] of 66.7%. The vesicle binding response in assay [6] was 133% (inactive). Moreover, the inhibition in assay [7] is 4.52% (inactive); in assay [11], 33.3% (inactive); in [15], 114% (active). For the same compound, the superoxide response (% of plate) in assay [8] was 91.3% (inactive). Further, in assay [9], the aptamer binding inhibition was -1% (inactive). Besides, the response was 3.66% (inactive) in [10] and -3.71% (inactive) in [12]. In assay [13], the binding (% of control) is 103% (inactive). The efflux inhibition (fraction of control) in [14] was -0.28 (inactive). Moreover, the differentiation response in assay [16] was -1.64% (inactive).
Regarding `O=C(/C=C/c1ccc2c(c1)OCCCO2)c1ccc2ccccc2c1O`, the percent of DMSO control GFP in [1] is 97.3% (inactive). In addition, the GFP response vs DMSO in [2] was 102% (inactive); in assay [4], 112% (inactive). Besides, the percent response of DMSO control in assay [3] is 99.6% (inactive). Further, in [5], the GFP response, % of DMSO is 109% (inactive). Besides, the double positive events in assay [6] was determined as 59.6%. In addition, the vesicle binding response in assay [6] was 215% (inactive). In addition, the results for the inhibition in assay [7], in assay [11] and in assay [15] were -76.9% (inactive), -2.45% (inactive) and 6% (inactive), respectively. The superoxide response (% of plate) in [8] is 102% (inactive). Also, in assay [9], the aptamer binding inhibition was 8% (inactive). Moreover, the values for the response in assay [10] and in assay [12] were -12.2% (inactive) and 2.01% (inactive), respectively. The binding (% of control) in assay [13] is 98.5% (inactive). In addition, in [14], the efflux inhibition (fraction of control) is 0.04 (inactive). Also, in [16], the differentiation response is -7.94% (inactive).
Regarding `CCc1ccc2oc(=O)cc(CN3CCC(C)CC3)c2c1`, in [1], the percent of DMSO control GFP was 95% (inactive). Also, the GFP response vs DMSO was 104% (inactive) in assay [2] and 123% (inactive) in [4]. Besides, in [3], the percent response of DMSO control was 95.8% (inactive). Moreover, the GFP response, % of DMSO in assay [5] was 95.8% (inactive). Further, in [6], the double positive events is 53.7%. In addition, the vesicle binding response in assay [6] was 178% (inactive). Further, the results for the inhibition in [7], in [11] and in assay [15] were -18.2% (inactive), -0.51% (inactive) and -5% (inactive), respectively. Further, in assay [8], the superoxide response (% of plate) was 98.9% (inactive). Moreover, the aptamer binding inhibition in [9] was 0% (inactive). In addition, the response in [10] is 13.8% (inactive); in assay [12], 85.2% (active). In addition, the binding (% of control) in assay [13] was 103% (inactive). Besides, in assay [14], the efflux inhibition (fraction of control) is -0.06 (inactive). The differentiation response in assay [16] is -12% (inactive).
